Test results reported in the supplement of paper PMC10849652.
Of roughly 7,900 targets only a part is listed; those with a hit were picked by preference. About 0.6% of all pairs of compound and target were hits.

Tests used:
Assay in all cases: log2 fold change, soluble protein after heating vs DMSO (PISA); higher = thermal stabilisation; K562 cells, 10 uM, 30 min; active = over 0.2 and 3.5 SD of the protein, either way, in both replicates (recomputed)
erlotinib = compound: C#Cc1cccc(Nc2ncnc3cc(OCCOC)c(OCCOC)cc23)c1 [erlotinib]
Outline: (§1)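 Soluble protein was quantified by TMTpro 16plex LC-MS/MS after channel sums were equalised. It was obtained as the supernatant after 21,000xg for 90 min from pooled aliquots of K562 cells (2×10^6 cells/mL, 10 μM compound, 30 min) heated for 3 min across 48°C-58°C and extracted in PBS with 0.5% NP-40 at 4°C. Thermal stability values are relative to control samples and come from duplicates. They are given as log2 fold changes.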

[1] = compound: C/C(=N\NC(=O)C1=CC(=CC=C1)S(=O)(=O)N2CCOCC2)/C3=C(C=CC(=C3)Cl)O
Outline: as §1

[2] = compound: C1=CC(=C(C=C1Cl)C2=NC3=NC=CN=C3C(=N2)NC4=CC=NC=C4)F
Outline: as §1

[3] = compound: C1=CC(=CC=C1C2=NC3=C(N2)C=C(C=C3)C(=O)N)OC4=CC=C(C=C4)Cl
Outline: as §1

[4] = compound: C1=CC2=C(C=CC(=C2)/C=C\3/C(=O)NC(=NCC4=CC=CS4)S3)N=C1
Outline: as §1

[5] = compound: C1=CC2=NC=CN=C2C=C1/C=C/3\C(=O)NC(=O)S3
Outline: as §1

[6] = compound: C1=CC=C(C=C1)C2=NC(=C(N2)C3=CC=NC=C3)C4=CC(=C(C=C4)Cl)O
Outline: as §1

[7] = compound: C1=CC=C2C(=C1)C3=NNC4=CC=CC(=C43)C2=O
Outline: as §1

[8] = compound: C1CCN(C1)C(=O)NC2=CC=CC(=C2)NC3=NC=C(C(=N3)NCCC4=CN=CN4)Br
Outline: as §1

[9] = compound: C1CN(CCC1(CC2=CC=C(C=C2)Cl)N)C3=NC=NC4=C3C=CN4
Outline: as §1

IRAK-1-4 Inhibitor I = compound: C1COCCN1CCN2C3=CC=CC=C3N=C2NC(=O)C4=CC(=CC=C4)[N+](=O)[O-] [IRAK-1-4 Inhibitor I]
Outline: as §1

ibrutinib = compound: C=CC(=O)N1CCC[C@@H](n2nc(-c3ccc(Oc4ccccc4)cc3)c3c(N)ncnc32)C1 [ibrutinib]
Outline: as §1

[10] = compound: CC(=O)c1cnc2ccc(-c3cc(Cl)c(O)c(Cl)c3)nc2c1N[C@H]1CC[C@H](CN(C)C)CC1
Outline: as §1

ralimetinib = compound: CC(C)(C)Cn1c(N)nc2ccc(-c3[nH]c(C(C)(C)C)nc3-c3ccc(F)cc3)nc21 [ralimetinib]
Outline: as §1

[11] = compound: CC(C)(O)CC(=O)NCCn1ccc2ncnc(Nc3ccc(Oc4cccc(C(F)(F)F)c4)c(Cl)c3)c21
Outline: as §1

[12] = compound: CC(C)C1=C2N=C(C=C(N2N=C1)NCC3=CC=CC=C3)NCCCCCCN
Outline: as §1

[13] = compound: CC(C)C[C@@H](C=O)NC(=O)[C@H](CC(C)C)NC(=O)[C@H](CC(C)C)NC(=O)OCc1ccccc1
Outline: as §1

pinometostat = compound: CC(C)N(C[C@H]1O[C@@H](n2cnc3c(N)ncnc32)[C@H](O)[C@@H]1O)[C@H]1C[C@@H](CCc2nc3cc(C(C)(C)C)ccc3[nH]2)C1 [pinometostat]
Outline: as §1

[14] = compound: CC1=C(C(CC(=O)N1)C2=CC=C(C=C2)C(F)(F)F)C(=O)NC3=C(C=C4C(=C3)C=NN4)F
Outline: as §1

[15] = compound: CC1=C(C2=C(C=C1)C(=O)C3=CC=CC=C3N2CCCN)C
Outline: as §1

Measured: log2 fold change

SRRM2 (UniProt Q9UQ35)
UniProt Q9UQ35, sequence (Q9UQ35 whole entry, looked up): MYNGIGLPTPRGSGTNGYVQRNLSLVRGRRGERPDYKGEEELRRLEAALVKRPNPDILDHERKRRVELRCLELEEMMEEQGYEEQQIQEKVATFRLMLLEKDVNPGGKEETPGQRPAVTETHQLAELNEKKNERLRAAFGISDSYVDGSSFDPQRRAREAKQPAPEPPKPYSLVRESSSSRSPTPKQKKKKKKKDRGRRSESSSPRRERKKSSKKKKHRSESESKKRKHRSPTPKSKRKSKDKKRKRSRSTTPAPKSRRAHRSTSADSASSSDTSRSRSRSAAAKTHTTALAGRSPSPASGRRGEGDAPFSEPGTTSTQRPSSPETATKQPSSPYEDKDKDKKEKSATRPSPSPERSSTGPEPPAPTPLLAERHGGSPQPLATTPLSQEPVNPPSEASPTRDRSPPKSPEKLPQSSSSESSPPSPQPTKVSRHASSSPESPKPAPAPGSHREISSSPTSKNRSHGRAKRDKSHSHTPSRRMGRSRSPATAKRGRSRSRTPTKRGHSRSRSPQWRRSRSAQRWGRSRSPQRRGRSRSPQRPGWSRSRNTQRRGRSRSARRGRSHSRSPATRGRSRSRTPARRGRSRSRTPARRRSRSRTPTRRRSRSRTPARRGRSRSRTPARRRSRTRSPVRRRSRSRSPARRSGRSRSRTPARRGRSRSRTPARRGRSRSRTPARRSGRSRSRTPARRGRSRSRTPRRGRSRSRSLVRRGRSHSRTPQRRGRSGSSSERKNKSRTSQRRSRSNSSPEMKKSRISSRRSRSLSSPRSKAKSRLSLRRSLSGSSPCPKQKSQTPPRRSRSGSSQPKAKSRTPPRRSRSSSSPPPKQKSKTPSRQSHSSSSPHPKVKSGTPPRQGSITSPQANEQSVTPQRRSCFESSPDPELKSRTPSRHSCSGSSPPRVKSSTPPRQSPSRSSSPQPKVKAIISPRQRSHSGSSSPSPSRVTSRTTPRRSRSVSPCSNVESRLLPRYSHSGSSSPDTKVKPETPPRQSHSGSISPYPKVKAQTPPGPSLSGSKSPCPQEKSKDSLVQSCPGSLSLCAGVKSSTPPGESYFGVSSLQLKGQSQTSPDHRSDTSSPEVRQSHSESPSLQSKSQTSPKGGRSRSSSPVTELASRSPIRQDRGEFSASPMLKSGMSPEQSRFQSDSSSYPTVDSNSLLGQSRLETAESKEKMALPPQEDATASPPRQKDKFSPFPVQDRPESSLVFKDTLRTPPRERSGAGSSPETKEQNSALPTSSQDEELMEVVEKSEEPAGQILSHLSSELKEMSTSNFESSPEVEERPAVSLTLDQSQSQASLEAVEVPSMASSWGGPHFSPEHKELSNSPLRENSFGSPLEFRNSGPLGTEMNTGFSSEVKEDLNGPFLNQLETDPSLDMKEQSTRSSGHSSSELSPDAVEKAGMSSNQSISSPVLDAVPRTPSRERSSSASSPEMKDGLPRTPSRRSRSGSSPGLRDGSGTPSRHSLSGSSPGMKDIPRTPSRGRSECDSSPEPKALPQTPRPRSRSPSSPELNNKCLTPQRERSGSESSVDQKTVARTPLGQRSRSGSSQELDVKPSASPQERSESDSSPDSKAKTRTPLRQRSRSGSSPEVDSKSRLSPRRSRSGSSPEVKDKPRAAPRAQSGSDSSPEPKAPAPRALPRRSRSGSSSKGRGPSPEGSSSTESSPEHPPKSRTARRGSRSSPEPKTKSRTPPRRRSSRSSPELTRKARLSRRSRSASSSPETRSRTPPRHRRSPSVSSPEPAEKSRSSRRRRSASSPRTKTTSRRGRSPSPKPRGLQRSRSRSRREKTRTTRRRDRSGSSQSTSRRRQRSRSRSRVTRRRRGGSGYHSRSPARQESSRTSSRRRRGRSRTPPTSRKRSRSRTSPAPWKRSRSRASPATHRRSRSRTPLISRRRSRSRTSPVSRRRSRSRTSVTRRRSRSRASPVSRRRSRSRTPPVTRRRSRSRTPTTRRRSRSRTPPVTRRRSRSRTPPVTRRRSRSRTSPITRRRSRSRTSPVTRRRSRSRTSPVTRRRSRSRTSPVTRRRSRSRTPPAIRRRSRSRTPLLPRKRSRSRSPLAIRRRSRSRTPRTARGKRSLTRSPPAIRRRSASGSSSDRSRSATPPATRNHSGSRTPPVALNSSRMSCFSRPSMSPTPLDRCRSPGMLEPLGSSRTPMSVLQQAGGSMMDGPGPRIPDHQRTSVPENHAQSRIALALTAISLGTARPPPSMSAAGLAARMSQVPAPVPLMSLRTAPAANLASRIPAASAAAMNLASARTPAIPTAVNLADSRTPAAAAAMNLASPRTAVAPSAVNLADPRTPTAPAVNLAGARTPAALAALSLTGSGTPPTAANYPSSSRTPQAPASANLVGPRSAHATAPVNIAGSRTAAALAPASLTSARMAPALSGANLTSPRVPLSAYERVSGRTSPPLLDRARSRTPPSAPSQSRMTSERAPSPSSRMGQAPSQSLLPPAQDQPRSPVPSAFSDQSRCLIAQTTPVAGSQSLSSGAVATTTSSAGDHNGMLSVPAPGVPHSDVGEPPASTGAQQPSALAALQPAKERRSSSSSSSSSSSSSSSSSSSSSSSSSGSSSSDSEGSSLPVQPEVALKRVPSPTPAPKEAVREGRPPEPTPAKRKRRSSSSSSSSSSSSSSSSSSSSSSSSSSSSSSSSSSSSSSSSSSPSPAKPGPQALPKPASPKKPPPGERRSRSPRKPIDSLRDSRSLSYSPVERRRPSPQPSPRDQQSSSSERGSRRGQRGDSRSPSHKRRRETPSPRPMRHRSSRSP
inactive: erlotinib 0.067 | [1] 0.095 | [2] -0.136 | [3] 0.07 | [4] -0.123 | [5] 0.014 | [6] -0.044 | [7] -0.073 | [8] -0.061 | [9] -0.128 | IRAK-1-4 Inhibitor I -0.074 | ibrutinib -0.015 | [10] -0.326 | ralimetinib 0.063 | [11] 0.01 | [12] -0.258 | [13] 0.002 | pinometostat 0.005 | [14] -0.005 | [15] -0.181

TFB2M (UniProt Q9H5Q4)
UniProt Q9H5Q4, sequence (Q9H5Q4 whole entry, looked up): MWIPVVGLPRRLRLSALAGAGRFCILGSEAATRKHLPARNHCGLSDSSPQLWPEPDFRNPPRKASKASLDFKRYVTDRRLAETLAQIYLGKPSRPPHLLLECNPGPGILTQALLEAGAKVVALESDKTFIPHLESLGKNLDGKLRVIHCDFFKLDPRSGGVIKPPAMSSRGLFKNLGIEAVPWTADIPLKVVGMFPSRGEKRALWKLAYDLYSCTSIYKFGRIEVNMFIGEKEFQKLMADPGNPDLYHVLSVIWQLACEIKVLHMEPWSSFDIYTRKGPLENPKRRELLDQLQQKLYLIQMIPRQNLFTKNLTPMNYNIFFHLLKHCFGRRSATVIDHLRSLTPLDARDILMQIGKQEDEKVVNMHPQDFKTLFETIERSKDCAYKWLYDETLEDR
inactive: erlotinib 0.007 | [1] 0.094 | [2] 0.037 | [3] -0.043 | [4] 0.016 | [5] 0.019 | [6] -0.022 | [7] -0.019 | [8] 0.002 | [9] 0.007 | IRAK-1-4 Inhibitor I 0.037 | ibrutinib -0.029 | [10] -0.013 | ralimetinib -0.085 | [11] -0.136 | [12] -0.08 | [13] 0.02 | pinometostat 0.012 | [14] -0.03 | [15] 0.005

SNRPB2 (UniProt P08579)
UniProt P08579, sequence (P08579 whole entry, looked up): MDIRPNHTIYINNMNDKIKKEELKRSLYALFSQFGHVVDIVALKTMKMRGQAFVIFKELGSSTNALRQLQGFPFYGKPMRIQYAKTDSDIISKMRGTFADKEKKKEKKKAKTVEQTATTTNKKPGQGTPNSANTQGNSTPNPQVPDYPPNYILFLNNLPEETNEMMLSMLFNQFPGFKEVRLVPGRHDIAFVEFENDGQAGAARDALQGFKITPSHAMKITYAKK
active: [12] 0.213
inactive: erlotinib -0.032 | [1] -0.056 | [2] -0.01 | [3] -0.019 | [4] -0.034 | [5] 0.042 | [6] -0.054 | [7] -0.015 | [8] 0.057 | [9] -0.026 | IRAK-1-4 Inhibitor I 0.067 | ibrutinib 0.074 | [10] 0.089 | ralimetinib -0.015 | [11] 0.037 | [13] 0.037 | pinometostat 0 | [14] -0.012 | [15] 0.036

TJP1 (UniProt Q07157)
inactive: erlotinib 0.095 | [1] 0.072 | [2] 0.022 | [3] -0.015 | [4] 0.013 | [5] -0.135 | [6] 0.003 | [7] -0.029 | [8] -0.03 | [9] -0.035 | IRAK-1-4 Inhibitor I -0.033 | ibrutinib 0.03 | ralimetinib 0.028 | [11] -0.02 | [12] -0.003 | [13] 0.014 | pinometostat 0.037 | [14] 0.007 | [15] 0.034
active: [10] -0.443

SRPRB (UniProt Q9Y5M8)
active: [15] 0.292
inactive: erlotinib -0.015 | [1] 0.106 | [2] 0.122 | [3] -0.018 | [4] 0.045 | [5] -0.036 | [6] 0.089 | [7] 0.024 | [8] -0.006 | [9] 0.017 | IRAK-1-4 Inhibitor I -0.021 | ibrutinib 0.004 | [10] -0.014 | ralimetinib 0.034 | [11] -0.055 | [12] -0.036 | [13] -0.051 | pinometostat -0.026 | [14] -0.109

TARBP1 (UniProt Q13395)
inactive: erlotinib 0.015 | [1] 0.062 | [2] 0.023 | [3] 0.027 | [4] -0.091 | [5] 0.065 | [6] -0.022 | [7] 0.012 | [8] -0.085 | [9] 0.019 | IRAK-1-4 Inhibitor I 0.062 | ibrutinib -0.007 | [10] -0.01 | ralimetinib 0.003 | [11] -0.074 | [12] -0.066 | [13] 0.009 | pinometostat 0.041 | [14] 0.04 | [15] 0.184

STRN (UniProt O43815)
active: [6] 0.213
inactive: erlotinib -0.03 | [1] 0 | [2] 0.033 | [3] 0.013 | [4] -0.008 | [5] 0.005 | [7] 0.025 | [8] -0.124 | [9] 0.053 | IRAK-1-4 Inhibitor I 0.029 | ibrutinib 0.073 | [10] -0.046 | ralimetinib 0.13 | [11] -0.023 | [12] 0.03 | [13] -0.066 | pinometostat -0.002 | [14] -0.037 | [15] 0

SMARCA5 (UniProt O60264)
inactive: erlotinib 0.103 | [1] 0.044 | [2] -0.058 | [3] 0.005 | [4] -0.012 | [5] 0.078 | [6] 0.052 | [7] -0.103 | [8] -0.109 | [9] -0.227 | IRAK-1-4 Inhibitor I -0.108 | ibrutinib -0.135 | [10] 0.103 | ralimetinib 0.033 | [11] -0.113 | [12] -0.025 | [13] 0.084 | pinometostat 0.068 | [14] -0.135
active: [15] -0.97

STAT3 (UniProt P40763)
inactive: erlotinib -0.023 | [1] 0.147 | [2] 0.026 | [3] 0.007 | [4] 0.031 | [5] 0.031 | [6] 0.011 | [7] -0.001 | [8] -0.01 | [9] -0.036 | IRAK-1-4 Inhibitor I -0.038 | ibrutinib -0.044 | [10] 0.009 | ralimetinib -0.001 | [11] -0.08 | [13] 0.024 | pinometostat 0 | [14] -0.05 | [15] -0.057
active: [12] -0.261

SQSTM1 (UniProt Q13501)
UniProt Q13501, sequence (Q13501 whole entry, looked up): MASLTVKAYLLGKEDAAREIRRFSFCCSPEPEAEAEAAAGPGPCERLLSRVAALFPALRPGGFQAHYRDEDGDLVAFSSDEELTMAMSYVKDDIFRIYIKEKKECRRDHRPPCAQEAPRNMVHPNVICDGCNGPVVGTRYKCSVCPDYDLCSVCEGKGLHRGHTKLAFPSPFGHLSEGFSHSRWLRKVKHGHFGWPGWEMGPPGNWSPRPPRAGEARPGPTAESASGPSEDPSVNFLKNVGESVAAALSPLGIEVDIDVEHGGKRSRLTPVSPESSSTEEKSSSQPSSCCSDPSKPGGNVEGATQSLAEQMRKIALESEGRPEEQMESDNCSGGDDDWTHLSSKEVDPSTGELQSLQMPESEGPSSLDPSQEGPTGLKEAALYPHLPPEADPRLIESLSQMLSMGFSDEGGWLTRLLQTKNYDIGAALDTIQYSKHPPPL
inactive: erlotinib -0.058 | [1] -0.008 | [2] 0.101 | [3] 0.037 | [4] -0.017 | [5] 0.108 | [6] -0.004 | [7] 0.02 | [8] -0.135 | [9] -0.045 | IRAK-1-4 Inhibitor I -0.006 | ibrutinib 0.012 | ralimetinib -0.026 | [11] 0.058 | [12] -0.118 | [13] 0.039 | pinometostat 0.048 | [14] 0.077 | [15] -0.079
active: [10] -0.298

STAT5A (UniProt P42229)
UniProt P42229, sequence (P42229 whole entry, looked up): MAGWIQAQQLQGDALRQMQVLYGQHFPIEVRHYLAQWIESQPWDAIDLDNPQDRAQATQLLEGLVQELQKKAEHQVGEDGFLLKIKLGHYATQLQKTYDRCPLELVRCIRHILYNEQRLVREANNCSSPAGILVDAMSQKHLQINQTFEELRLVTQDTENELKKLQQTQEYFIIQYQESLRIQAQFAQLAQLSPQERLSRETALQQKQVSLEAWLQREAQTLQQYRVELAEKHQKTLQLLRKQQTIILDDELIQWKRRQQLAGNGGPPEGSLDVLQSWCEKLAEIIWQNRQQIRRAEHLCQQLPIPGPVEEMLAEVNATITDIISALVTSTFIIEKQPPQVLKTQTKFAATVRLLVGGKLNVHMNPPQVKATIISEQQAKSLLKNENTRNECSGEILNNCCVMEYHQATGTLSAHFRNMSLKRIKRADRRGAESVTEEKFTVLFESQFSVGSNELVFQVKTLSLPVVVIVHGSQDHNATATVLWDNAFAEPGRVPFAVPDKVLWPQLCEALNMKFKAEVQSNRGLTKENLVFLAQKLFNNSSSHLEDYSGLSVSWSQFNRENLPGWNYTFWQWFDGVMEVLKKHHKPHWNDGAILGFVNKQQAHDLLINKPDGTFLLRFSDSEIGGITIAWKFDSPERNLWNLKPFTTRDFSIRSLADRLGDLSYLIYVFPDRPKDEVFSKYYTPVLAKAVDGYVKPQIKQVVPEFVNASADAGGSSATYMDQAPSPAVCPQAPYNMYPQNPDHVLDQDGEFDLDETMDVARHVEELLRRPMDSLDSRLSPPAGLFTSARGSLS
inactive: erlotinib 0.033 | [1] 0.173 | [2] 0.035 | [3] 0.048 | [4] 0.083 | [5] 0.01 | [6] 0.06 | [7] -0.026 | [8] -0.077 | [9] -0.028 | IRAK-1-4 Inhibitor I -0.116 | ibrutinib -0.088 | [10] -0.164 | ralimetinib 0.046 | [11] 0.019 | [12] -0.053 | [13] 0.006 | pinometostat 0.033 | [14] -0.002 | [15] -0.009

SNW1 (UniProt Q13573)
inactive: erlotinib -0.047 | [1] -0.028 | [2] -0.029 | [3] 0.036 | [4] -0.015 | [5] 0.045 | [6] -0.051 | [7] -0.001 | [8] 0.001 | [9] 0.002 | IRAK-1-4 Inhibitor I 0.004 | ibrutinib 0.024 | [10] 0.197 | ralimetinib 0.021 | [11] 0.024 | [12] 0.149 | [13] 0.075 | pinometostat -0.008 | [14] -0.015
active: [15] 0.23

SLIRP (UniProt Q9GZT3)
active: [13] 0.393
inactive: erlotinib 0.019 | [1] 0.205 | [2] 0.27 | [3] -0.014 | [4] 0.067 | [5] 0.093 | [6] 0.023 | [7] -0.187 | [8] -0.013 | [9] -0.028 | IRAK-1-4 Inhibitor I 0.004 | ibrutinib 0.035 | [10] -0.192 | ralimetinib -0.027 | [11] -0.239 | [12] -0.02 | pinometostat -0.016 | [14] 0.088 | [15] -0.342

TANK (UniProt Q92844)
inactive: erlotinib -0.019 | [1] -0.031 | [2] 0.101 | [3] -0.048 | [4] 0.002 | [5] 0.053 | [6] -0.024 | [7] -0.028 | [8] 0.014 | [9] 0.01 | IRAK-1-4 Inhibitor I -0.035 | ibrutinib 0.087 | [10] -0.181 | ralimetinib 0.034 | [11] -0.024 | [12] 0.007 | [13] 0.127 | pinometostat -0.047 | [14] 0.033 | [15] -0.053

SPR (UniProt P35270)
UniProt P35270, sequence (P35270 whole entry, looked up): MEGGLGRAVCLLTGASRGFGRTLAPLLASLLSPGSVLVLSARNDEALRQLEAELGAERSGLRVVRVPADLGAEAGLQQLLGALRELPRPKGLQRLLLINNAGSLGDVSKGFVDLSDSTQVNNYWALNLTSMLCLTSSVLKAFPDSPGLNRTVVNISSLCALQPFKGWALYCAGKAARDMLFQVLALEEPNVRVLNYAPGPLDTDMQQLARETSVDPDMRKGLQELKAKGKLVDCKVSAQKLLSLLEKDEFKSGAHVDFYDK
inactive: erlotinib 0.018 | [1] -0.089 | [2] -0.01 | [3] 0.005 | [4] 0.115 | [5] 0.016 | [7] 0.096 | [8] 0.02 | [9] 0.034 | IRAK-1-4 Inhibitor I 0.063 | ibrutinib 0.04 | [10] 0.344 | ralimetinib 0.017 | [11] -0.038 | [12] 0.035 | [13] -0.008 | pinometostat -0.053 | [14] 0.01 | [15] 0.083
active: [6] 0.732

SPAG9 (UniProt O60271)
active: [12] -0.219
inactive: erlotinib 0.018 | [1] -0.025 | [2] 0.034 | [3] -0.016 | [4] 0.028 | [5] 0.039 | [6] -0.016 | [7] -0.012 | [8] 0.015 | [9] -0.009 | IRAK-1-4 Inhibitor I -0.003 | ibrutinib -0.003 | [10] 0.022 | ralimetinib 0 | [11] -0.045 | [13] 0.016 | pinometostat 0.028 | [14] 0.011 | [15] -0.004
